Assay outcomes as filed in PubChem BioAssay.
NPR1 antag: antagonists of human natriuretic peptide receptor Npr1. P16066. HEK293 hNpr1 GloSensor cGMP, ANP-stimulated luminescence. Potency, µM (doses to about 46.3 µM), hits mostly inhibitors. actives 1.6% (n = 76,000); calls by dose curve; also: nearly all actives have a fitted effect of over 60% in size
Target sequence (P16066 whole entry, looked up): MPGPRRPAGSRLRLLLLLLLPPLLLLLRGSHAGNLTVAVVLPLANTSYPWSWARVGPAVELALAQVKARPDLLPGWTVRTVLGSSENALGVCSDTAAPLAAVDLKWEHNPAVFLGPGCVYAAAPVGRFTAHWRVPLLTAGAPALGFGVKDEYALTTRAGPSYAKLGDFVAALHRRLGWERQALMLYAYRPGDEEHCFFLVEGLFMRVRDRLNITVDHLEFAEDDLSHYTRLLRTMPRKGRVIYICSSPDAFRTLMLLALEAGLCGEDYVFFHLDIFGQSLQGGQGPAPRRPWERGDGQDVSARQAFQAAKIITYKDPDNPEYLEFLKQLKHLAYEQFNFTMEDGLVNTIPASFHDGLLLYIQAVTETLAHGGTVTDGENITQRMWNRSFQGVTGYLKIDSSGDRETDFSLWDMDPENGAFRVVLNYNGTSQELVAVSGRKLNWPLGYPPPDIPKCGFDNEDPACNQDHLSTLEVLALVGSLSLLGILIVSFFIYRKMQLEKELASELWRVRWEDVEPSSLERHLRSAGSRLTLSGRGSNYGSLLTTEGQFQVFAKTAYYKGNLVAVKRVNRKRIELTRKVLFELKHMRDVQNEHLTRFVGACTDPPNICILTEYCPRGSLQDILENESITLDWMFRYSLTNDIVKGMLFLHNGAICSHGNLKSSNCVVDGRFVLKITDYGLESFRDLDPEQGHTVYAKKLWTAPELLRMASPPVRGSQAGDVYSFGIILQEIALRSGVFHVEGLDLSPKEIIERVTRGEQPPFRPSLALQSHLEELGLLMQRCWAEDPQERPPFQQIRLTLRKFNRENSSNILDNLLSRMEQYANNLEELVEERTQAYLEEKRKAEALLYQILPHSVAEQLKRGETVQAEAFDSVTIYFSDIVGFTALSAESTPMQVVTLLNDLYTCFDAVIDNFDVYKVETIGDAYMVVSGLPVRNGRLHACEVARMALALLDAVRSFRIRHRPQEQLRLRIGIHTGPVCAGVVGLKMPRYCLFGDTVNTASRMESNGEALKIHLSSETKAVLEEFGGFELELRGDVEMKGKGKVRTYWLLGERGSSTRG
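HEK293 cells stably expressing human Npr1 and cGMP GloSensor pGS-40F, loaded 2 h with 2% GloSensor reagent, given compound 30 min at room temperature. Luminescence read before and 20 min after 0.1 nM hNppA.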
HEK cytotox: HEK 293 cell cytotoxicity; Potency, µM (highest dose often 115 µM), actives largely listed as inhibitors; HEK 293 viability, ATP luminescence (CellTiter-Glo), 48-72 h; AID 1345083; actives 6.6% (n = 94,000); also: nearly all actives have a fitted effect of over 60% in size
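HEK 293 seeded at 250 cells/well receive compound via pintool. After 48 or 72 hr at 37 degree Celsius, 5% CO2 and 95% humidity, CellTiter-Glo is dispensed and luminescence read following 10 min at room temperature.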
NIH3T3 tox: cytotoxic compounds in NIH 3T3 cells. NIH 3T3 viability, CellTiter-Glo ATP luminescence, 48-72 h. Potency, µM (top dose mostly 96.7 µM), actives largely listed as inhibitors. actives 4.3% (n = 94,000); also: nearly all actives have a fitted effect of over 55% in size
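NIH 3T3 cells at 400 cells/well received 23 nL of compound by pintool and were incubated 48 or 72 h at 37 °C. Viability was read as ATP-coupled CellTiter-Glo luminescence.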
FLuc inh: Photinus pyralis luciferase inhibition. purified P. pyralis luciferase, luminescence, biochemical. actives 2.5% (n = 76,000). AID 1347043. Potency, µM (top dose mostly 115 µM), most hits filed as inhibitors. P08659; also: nearly all actives have a fitted effect of over 65% in size
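Luminescence read by CCD imaging after purified firefly luciferase (10nM final) was added to substrate buffer holding 10uM D-luciferin and 10uM ATP, pH 7.5, pre-dosed with compound.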
Each line names hits and unclear results; the compound was inactive in the other large screens; ! = not active in a repeat. An excerpt weighted towards active compounds, which were near 11% of everything screened. Unless noted, calls follow the shape of the dose curve; as a rule, active = well fitted curve in the direction sought with a large enough effect; inconclusive = small, poorly fitted or top-dose-only effect, or another doubt; inactive = no such curve, though single readings can be large; an effect the other way counts as inactive or inconclusive.

COc1ccc(C(=O)NC2CCN(Cc3cccc(-c4ccc(F)c(F)c4)c3)CC2)cc1	HEK cytotox inconclusive, NIH3T3 tox 22µM (no result: NPR1 antag, FLuc inh)
COc1cccc(Nc2cc3c(cn2)NCCN(Cc2ccccc2)C3)c1	HEK cytotox 89.1µM, NIH3T3 tox inconclusive
CCOC(=O)N1CCC(COc2ccc3c(cnn3CC[S+](C)(=O)[O-])c2)CC1	NPR1 antag inconclusive, HEK cytotox inconclusive, NIH3T3 tox 79.4µM, FLuc inh inconclusive
CCC1Oc2ccc(NC(=O)Cc3ccccc3)cc2CN(Cc2ccc(OC)cc2)C1=O (stereo not drawn)	HEK cytotox inconclusive, NIH3T3 tox inconclusive
Cn1cc(CC(=O)N2CCCc3ncc(C(=O)N4CCCC[C@@H]4Cc4ccccc4)cc32)c2ccccc21	HEK cytotox 40µM, NIH3T3 tox inconclusive
OCC1CN(c2ncccn2)CC12CCN(Cc1ccsc1)CC2 (stereo not drawn)	none
COc1ncccc1-c1cc(-c2cccnc2)c2cncn2c1	HEK cytotox inconclusive, NIH3T3 tox inconclusive
CCCN(Cc1ccco1)C(=O)C1CCC(=O)N(CC2CCCCC2)C1 (stereo not drawn)	HEK cytotox inconclusive, NIH3T3 tox inconclusive
COc1ccc(Nc2cnc3ccc(-c4ccccc4OC)nn23)cc1	HEK cytotox 79µM, NIH3T3 tox inconclusive, FLuc inh inconclusive
O=C(CCCN1CCCCC1=O)N[C@@H]1[C@@H]2CCO[C@@H]2[C@@H]1C1CCCC1	none
O=C(NC1CCCC1)N1c2ccccc2CC1c1nc(C2CC2)no1 (stereo not drawn)	NPR1 antag inconclusive, HEK cytotox inconclusive, NIH3T3 tox inconclusive, FLuc inh 20µM
Cc1cc(F)ccc1NC(=O)CN1C(=O)NC2(CCCCC2)C1=O	none
Cn1ncc(N2CCC(C(=O)NCCCN3CCc4ccccc4C3)C2)cc1=O (stereo not drawn)	none
Fc1ccc2c(c1)nc1n2[C@@H](CNC2CCCCC2)COC1	HEK cytotox inconclusive, NIH3T3 tox 28µM
CCOc1ccc(NC(=O)Cn2c(-c3ccc(Cl)cc3)nc(C)c(CCO)c2=O)cc1	none
Cc1cc(Cl)c2oc(C(=O)N(Cc3c(C)nn(C)c3C)C3CC3)c(C)c2c1	NPR1 antag 7.9µM, HEK cytotox inconclusive, NIH3T3 tox inconclusive, FLuc inh 28µM
Cc1cc(C)c(CNC(=O)c2nc(-c3ccccc3O)cc3c2ccn3C(C)C)c(=O)[nH]1	HEK cytotox inconclusive, NIH3T3 tox inconclusive
Cc1oc(C2CCN(C(=O)CCC(=O)n3ncc4c(Cl)cccc43)CC2)nc1C(=O)N1CCOCC1	none (no result: NPR1 antag, FLuc inh)
CCn1ccc(C(=O)NC2CCCN(c3cc(-c4ccc(OC)cc4)[nH]n3)C2)n1 (stereo not drawn)	HEK cytotox inconclusive, FLuc inh 28µM
O=C(NC[C@H]1COCc2nc3cc(F)ccc3n21)c1ccc2c(c1)OCO2	NIH3T3 tox inconclusive, FLuc inh inconclusive
Cc1ccc2oc(C(=O)NC3CC(=O)N(C(C)C)C3)c(C)c2c1 (stereo not drawn)	none
COCCOCc1nc(C2CCCCN2C(=O)c2ccncc2)no1 (stereo not drawn)	none
CN1CCC(C(=O)N2CCC3(CC2)OC(=O)N(Cc2ccccc2F)C3(C)c2ccccc2)CC1 (stereo not drawn)	HEK cytotox inconclusive, NIH3T3 tox inconclusive
COc1cccc(CN2CCOC3(CCN(Cc4ccc5[nH]ccc5c4)CC3)C2=O)c1	HEK cytotox inconclusive, NIH3T3 tox inconclusive
Cc1nc(C2CCCN(C(=O)CN)C2)cc(N2CCOCC2)n1 (stereo not drawn)	none
COc1ccc(CC(=O)N2[C@@H]3CC[C@H]2CC(NC(=O)c2ccncc2)C3)cc1OC (stereo partly drawn)	none
COc1ccc(S(=O)(=O)Nc2ccc(C)n(CC(=O)NCc3ccc(C)o3)c2=O)cc1	none
CCCc1noc(-c2cccn3c(CNC(=O)c4ccc(C(C)(C)C)cc4)nnc23)n1	HEK cytotox inconclusive, NIH3T3 tox 40µM
COc1ccccc1-c1ccc(CN2CCC(NC(=O)Cc3ccc(F)cc3)C2)cc1 (stereo not drawn)	HEK cytotox 40µM, NIH3T3 tox 40µM (no result: NPR1 antag, FLuc inh)
CC(C)CCN1CCOc2cc(C(=O)NCCOc3ccccc3)ccc2C1	HEK cytotox 100µM, NIH3T3 tox inconclusive
CN1C(=O)C2(CCN(Cc3ccc(F)cc3)C2)c2ccccc21 (stereo not drawn)	HEK cytotox 71µM, NIH3T3 tox inconclusive
O=C(NCC1Cn2cccc2C(=O)N1Cc1ccccc1)c1cn[nH]c1-c1ccccc1 (stereo not drawn)	none
COc1cccc(-c2ccc(C(=O)N3CCC(NC(=O)C(C)(C)C)CC3)cc2)c1	HEK cytotox inconclusive, NIH3T3 tox 40µM (no result: NPR1 antag, FLuc inh)
CCC1Oc2ccc(NC(=O)c3cccc(OC)c3)cc2CN(Cc2ccccc2)C1=O (stereo not drawn)	HEK cytotox 45µM, NIH3T3 tox inconclusive
COCC1CN(C)CC12CCN(C(=O)Cc1ccc(OC)c(Cl)c1)CC2 (stereo not drawn)	HEK cytotox 89µM
CCN1c2cc(C(=O)Nc3cccc(Cl)c3)ccc2C(=O)N2CCCCC21 (stereo not drawn)	HEK cytotox 32µM, NIH3T3 tox inconclusive
COc1ccc2[nH]c(C(=O)N3C[C@@H](CO)[C@H](c4ccncc4)C3)cc2c1	none
O=C(O)Cn1ccc2cc(OCc3cccc(-c4ccc(F)c(Cl)c4)c3)cnc21	HEK cytotox inconclusive
CC(C)NC(=O)c1ccc2c(c1)C1(CCN(CC3CC3)C1)CN2Cc1ccccc1 (stereo not drawn)	HEK cytotox inconclusive, NIH3T3 tox 89.1µM
O=C(CC1=C2CCCCC2N(Cc2ccccc2)C1=O)N1CCc2ccccc2C1 (stereo not drawn)	HEK cytotox 50µM, NIH3T3 tox inconclusive
CC(C)CCN1CCOc2cc(C(=O)Nc3cccnc3)ccc2C1	HEK cytotox 112µM
Cn1cc(CN2C[C@@H](F)[C@@H](OCc3nc4ccccc4[nH]3)C2)c2ccccc21	HEK cytotox 100µM, NIH3T3 tox inconclusive
O=C1CCCCC(CNC(=O)C2CCCC2)N1 (stereo not drawn)	none
Fc1ccc(-c2cnc([C@@H]3COCCN3Cc3cnc4ccccc4c3)[nH]2)c(F)c1	HEK cytotox 89µM, NIH3T3 tox inconclusive
CN1CCN(c2nc3c(c(=O)[nH]2)CCN(Cc2ccccc2C(F)(F)F)CC3)CC1	HEK cytotox 79µM
CCc1ccccc1NC(=O)Cn1c(-c2cccc(Cl)c2)nc(C)c(CCO)c1=O	HEK cytotox inconclusive, NIH3T3 tox inconclusive
Cc1ccc(NC(=O)Nc2ccc(C)n(CC(=O)NC3CCCCC3)c2=O)cc1	NPR1 antag inconclusive, HEK cytotox inconclusive, NIH3T3 tox inconclusive, FLuc inh 0.398µM
CC(=O)Nc1ccc(CN2C(=O)OC3(CCN(C(=O)c4cccc(C#N)c4)CC3)C2(C)c2ccccc2)cc1 (stereo not drawn)	NIH3T3 tox inconclusive
CC(=O)Nc1cccc(-c2cnc3n[nH]c(-c4ccc(F)cc4C)c3n2)c1	HEK cytotox 20µM, NIH3T3 tox 25µM
CCN1c2cc(C(=O)Nc3ccc(C(F)(F)F)cc3)ccc2C(=O)N2CCCCC21 (stereo not drawn)	HEK cytotox inconclusive, NIH3T3 tox inconclusive
C[S+](=O)([O-])CCn1ncc2cc(OCC3CCN(Cc4cccs4)CC3)ccc21	HEK cytotox inconclusive, NIH3T3 tox inconclusive, FLuc inh 63.1µM
